Assay [1] deals with N-terminal Xaa-Pro-Lys N-methyltransferase 1 (Homo sapiens) (UniProt Q9BV86). Kind of assay: qHTS Assay for Inhibitors of N-terminal methyltransferase 1 (NTMT1): LOPAC validation of the NTMT1 SAHH-coupled ThioGlo3 Assay (AID 1347143).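 Also: SAH from peptide methylation measured as thiol fluorescence via SAHH coupling and ThioGlo3; nearly all actives have a fitted effect of over 70% in size.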 Also: potency is read from the fitted curve at half-maximal effect. Summed up:
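NTMT1 125nM + cpds (various conc.), 1 min RT; add SAM 100uM/SAHH 10uM/ThioGlo3 15uM (addition mix). SAHH-coupled thiol detection, Ex340/Em450, t0 and 30 min RT; signal normalized to background. LOPAC 1280-cpd pilot.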

Assay [2] concerns Zika virus NS2B-NS3 protease (unlinked). Briefly: Optimization of GU AMC qHTS for Zika virus inhibitors: Unlinked NS2B-NS3 protease assay (AID 1347151). Also: nearly all actives have a fitted effect of over 80% in size. Also: potency is read from the fitted curve at half-maximal effect. Summed up: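 Noncovalent complex of NS2B hydrophilic domain and NS3 protease domain, 25 nM final, in 10 mM Tris-HCl pH 8.0, 0.01% Tween 20. AMC fluorescence change over 15 min at room temperature was fitted to a 4-parameter Hill equation.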
(In general: In qHTS, concentration-response curves come from the screen itself.)

In assay [3] the test system is Zika virus NS2B-NS3 protease. Kind of assay: Primary screen GU AMC qHTS for Zika virus inhibitors (AID 1347154). Also: nearly all actives have a fitted effect of over 70% in size. Also: potency is read from the fitted curve at half-maximal effect. The gist of the method:
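Fluorogenic AMC-substrate cleavage by noncovalent NS2B-NS3 protease complex (25 nM, pH 8.0 Tris buffer with Tween 20) followed for 15 minutes at room temperature (~20% conversion). Percent inhibition from ex340/em450 signal change, fitted by 4-parameter Hill equation.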

The target of assay [4] is Lysine-specific demethylase 5B (Homo sapiens) (UniProt Q9UGL1). Kind of assay: Optimization screen for KDM5B Histone Demethylases FDH coupled qHTS against the LOPAC library (AID 1347166). The gist of the method:
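KDM5BDeltaAP (200nM final) in 50mM HEPES pH 7.5, 0.01% Tween-20 was preincubated with compound for 10 min at room temperature. A substrate mix of 12.5uM H3K4Me3, 25uM a-ketoglutarate, ascorbate, Fe2+, NAD+ and formaldehyde dehydrogenase was then added. NADH fluorescence (340/450 nm) was read initially and after 30 min.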

Assay [5] can be described thus: qHTS to identify inhibitors of the type 1 interferon - major histocompatibility complex class I in skeletal muscle: primary screen against the NCATS LOPAC collection (AID 1347405).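 Also: lytic HiBiT luminescence reporting HLA-B protein level.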 The gist of the method: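 After 24 h at 37 C with compounds (7-point, 1:4.3 dilutions, 46 uM top final) plus 4 ng/ml IFN-beta, luminescence from lytic HiBiT detection was measured. HLA-B*08:01 in C25cl48 myoblasts carried an endogenous C-terminal HiBiT tag; medium lacked dexamethasone.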

The nature of assay [6]: qHTS for inhibitors of adenylyl cyclases using a fission yeast platform: a pilot screen against the NCATS LOPAC library (AID 1347410). Summed up:
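S. pombe CHP2027 (AC9-GNAS-PDE4D2) carrying a PKA-repressed fbp1-GFP reporter was exposed to LOPAC compounds (final up to 57 µM) for 18 h at 30C in the dark, in EMM with histidine, lysine and uracil; GFP gain-of-signal read by laser scanning cytometry.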

The nature of assay [7]: qHTS to identify inhibitors of the type 1 interferon - major histocompatibility complex class I in skeletal muscle: primary screen against the NCATS Pharmaceutical Collection (AID 1347407).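 Also: luminescence of HiBiT knocked into endogenous HLA-B as interferon-induced MHC class I level.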 Summed up:
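Immortalized human myoblasts (C25cl48) with HiBiT knocked into endogenous HLA-B*08:01 were stimulated with 4 ng/ml IFN-beta and treated with compounds (8-point, 1:5, top 46 uM final) for 24 h at 37 C; HiBiT lytic luminescence read.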

In another assay the target is Furin (Homo sapiens) (UniProt P09958). Briefly: Furin counterscreen qHTS for Zika virus inhibitors (AID 1347149). Also: potency is read from the fitted curve at half-maximal effect; nearly all actives have a fitted effect of over 70% in size. Summed up: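 Counterscreen measures cleavage of 2 microM BOC-RVRR-AMC, below its ~15 microM Km, by 5 nM full-length human furin at pH 7.0 after a 15-min compound preincubation. Inhibition derives from the 15-min fluorescence increase at 37C.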
Assay [8] in a line: Confirmatory screen NINDS Rhodamine qHTS for Zika virus inhibitors (AID 1347161).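 Also: purified Zika NS2B-NS3 protease with linked NS2B cofactor domain and Rhodamine110 peptide substrate; series mostly up to about 110 µM; nearly all actives have a fitted effect of over 60% in size.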 The gist of the method:
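Enzyme (25 nM, linked NS2B-NS3) was preincubated 15 min with compound in 10 mM Tris-HCl pH 8.0, 0.01% Tween 20. Rhodamine110 substrate (1.5 microM) was then added and fluorescence read at start and after 15 min.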

Assay [9] in a line: Vero cells viability qHTS for Zika virus inhibitors (AID 1347167). Summed up: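 Luminescent ATP readout (CellTiter Glo) after 30 min at 37 degrees C gives viability; cells in DMEM + 4% FBS were treated 24 to 48 hours with compound, following overnight attachment.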
The nature of assay [10]: Tertiary RLuc qRT-PCR qHTS assay for Zika virus inhibitors (AID 1347169). Also: top concentration of the series differs between compounds; nearly all actives have a fitted effect of over 55% in size. Summed up:
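Vero cells (1,000 per well) plated overnight at 37 degrees C, treated with compound in DMSO, then infected with recombinant ZIKV-RLuc (Cambodian) at MOI 1-2 for 48-72 hrs. Live-cell Renilla luciferase substrate added; luminescence read after 1-1.5 hrs.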
(In general: Quantitative PCR measures a nucleic acid by following its amplification.)

The test system of assay [11] is Zika virus NS2B-NS3 protease (unlinked complex). Kind of assay: Confirmatory screen GU AMC qHTS for Zika virus inhibitors (AID 1347153). Also: nearly all actives have a fitted effect of over 70% in size. The gist of the method: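 Compounds were preincubated 15 min at room temperature with 25 nM noncovalent NS2B-NS3 protease at pH 8.0; AMC substrate added at 10 microM and 15-min fluorescence gain (340/450 nm) converted to percent inhibition, fitted 4-parameter.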

A number with no mark means an inactive call. Records with an inconclusive call do not appear. Calls of active or inactive are those of the source. Calls follow the shape of the dose curve; as a rule, active = well fitted curve in the direction sought with a large enough effect; inconclusive = small, poorly fitted or top-dose-only effect, or another doubt; inactive = no such curve, though single readings can be large; an effect the other way counts as inactive or inconclusive.

Furin (Homo sapiens), sequence (P09958 whole entry, looked up, the tested form may be a part): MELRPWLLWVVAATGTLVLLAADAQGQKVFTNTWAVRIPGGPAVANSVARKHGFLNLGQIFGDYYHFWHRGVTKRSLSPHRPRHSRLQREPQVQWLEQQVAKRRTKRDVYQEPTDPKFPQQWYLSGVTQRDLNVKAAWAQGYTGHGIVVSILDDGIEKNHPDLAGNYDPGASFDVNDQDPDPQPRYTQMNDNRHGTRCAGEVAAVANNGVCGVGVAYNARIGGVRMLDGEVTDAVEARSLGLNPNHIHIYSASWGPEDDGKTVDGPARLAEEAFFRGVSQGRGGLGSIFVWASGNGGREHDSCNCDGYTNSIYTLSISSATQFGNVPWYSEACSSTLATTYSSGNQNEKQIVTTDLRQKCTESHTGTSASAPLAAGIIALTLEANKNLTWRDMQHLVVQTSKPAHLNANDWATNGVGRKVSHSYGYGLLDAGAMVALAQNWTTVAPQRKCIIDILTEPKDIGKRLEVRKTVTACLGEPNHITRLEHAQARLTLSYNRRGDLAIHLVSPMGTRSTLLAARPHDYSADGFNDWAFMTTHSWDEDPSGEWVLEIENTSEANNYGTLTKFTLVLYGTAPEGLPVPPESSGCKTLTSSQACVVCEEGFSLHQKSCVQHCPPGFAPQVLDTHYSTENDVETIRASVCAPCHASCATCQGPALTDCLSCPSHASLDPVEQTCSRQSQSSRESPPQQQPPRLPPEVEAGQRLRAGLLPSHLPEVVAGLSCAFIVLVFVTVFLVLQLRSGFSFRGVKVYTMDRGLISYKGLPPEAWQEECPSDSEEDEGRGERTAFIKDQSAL
N-terminal Xaa-Pro-Lys N-methyltransferase 1 (Homo sapiens), sequence (Q9BV86 whole entry, looked up): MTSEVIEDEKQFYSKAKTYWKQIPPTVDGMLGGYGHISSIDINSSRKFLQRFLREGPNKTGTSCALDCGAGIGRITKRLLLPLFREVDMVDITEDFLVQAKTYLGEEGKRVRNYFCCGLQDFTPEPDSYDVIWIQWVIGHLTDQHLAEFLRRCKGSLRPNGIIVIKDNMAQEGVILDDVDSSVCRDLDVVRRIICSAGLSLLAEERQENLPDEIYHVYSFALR
Lysine-specific demethylase 5B (Homo sapiens), sequence (Q9UGL1 whole entry, looked up): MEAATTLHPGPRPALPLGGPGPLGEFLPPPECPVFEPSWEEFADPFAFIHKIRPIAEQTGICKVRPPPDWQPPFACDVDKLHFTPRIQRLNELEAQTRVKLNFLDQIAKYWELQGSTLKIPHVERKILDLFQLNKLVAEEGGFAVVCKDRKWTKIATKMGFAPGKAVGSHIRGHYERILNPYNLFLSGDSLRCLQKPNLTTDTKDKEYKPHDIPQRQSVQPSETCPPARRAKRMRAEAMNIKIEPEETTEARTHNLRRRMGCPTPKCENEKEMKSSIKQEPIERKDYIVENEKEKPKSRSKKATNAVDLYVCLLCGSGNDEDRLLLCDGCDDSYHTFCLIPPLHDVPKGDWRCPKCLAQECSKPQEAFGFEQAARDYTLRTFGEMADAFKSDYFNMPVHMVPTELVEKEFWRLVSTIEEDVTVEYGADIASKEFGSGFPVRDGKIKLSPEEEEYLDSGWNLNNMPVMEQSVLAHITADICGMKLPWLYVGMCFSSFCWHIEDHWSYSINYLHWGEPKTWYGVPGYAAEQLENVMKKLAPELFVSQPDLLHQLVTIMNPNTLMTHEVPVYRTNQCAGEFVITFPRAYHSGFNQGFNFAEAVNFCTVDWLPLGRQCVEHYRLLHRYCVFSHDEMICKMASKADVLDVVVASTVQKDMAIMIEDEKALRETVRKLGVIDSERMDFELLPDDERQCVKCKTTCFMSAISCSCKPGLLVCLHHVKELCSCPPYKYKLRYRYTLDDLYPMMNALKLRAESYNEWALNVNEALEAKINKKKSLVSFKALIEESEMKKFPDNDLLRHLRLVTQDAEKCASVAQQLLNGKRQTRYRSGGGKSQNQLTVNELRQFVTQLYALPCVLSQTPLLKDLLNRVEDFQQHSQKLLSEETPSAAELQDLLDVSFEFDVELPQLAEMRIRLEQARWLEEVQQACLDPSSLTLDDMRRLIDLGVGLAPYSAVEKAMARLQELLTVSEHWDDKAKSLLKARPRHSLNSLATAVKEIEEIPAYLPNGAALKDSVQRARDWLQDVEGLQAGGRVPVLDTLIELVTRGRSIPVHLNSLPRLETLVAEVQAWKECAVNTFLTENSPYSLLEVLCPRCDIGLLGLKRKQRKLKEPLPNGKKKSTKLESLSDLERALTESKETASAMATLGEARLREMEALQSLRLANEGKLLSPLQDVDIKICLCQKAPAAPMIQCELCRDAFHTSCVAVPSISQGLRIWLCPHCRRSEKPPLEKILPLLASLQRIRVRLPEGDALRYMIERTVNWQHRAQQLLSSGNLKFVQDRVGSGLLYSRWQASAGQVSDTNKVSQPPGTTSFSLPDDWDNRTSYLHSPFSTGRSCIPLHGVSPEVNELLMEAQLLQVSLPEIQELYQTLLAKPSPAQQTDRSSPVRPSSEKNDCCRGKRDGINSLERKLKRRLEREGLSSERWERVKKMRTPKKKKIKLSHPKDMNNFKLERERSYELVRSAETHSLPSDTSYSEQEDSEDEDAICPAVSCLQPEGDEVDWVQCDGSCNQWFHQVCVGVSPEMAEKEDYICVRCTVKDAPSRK

On to `C1COC(NC(C2CC2)C2CC2)=N1`, for which the Potency result in [1], in assay [2], in [3] and in assay [5] was “inactive” throughout. For the same molecule, the call in [4] and in assay [6] was inactive.

On to `O=C1CCC(N2C(=O)c3ccccc3C2=O)C(=O)N1` (stereo not given), for which the Potency result in assay [1], in assay [2], in [3] and in [5] was “inactive” in each case. Also, the molecule was classed as inactive in assay [4], in assay [7] and in [6].

With `CCC(C)N(C)C(=O)c1cc2ccccc2c(-c2ccccc2Cl)n1` (stereo not given), the Potency result in assay [1], in assay [2], in assay [3] and in assay [5] was “inactive” throughout. Moreover, the call in assay [4] and in assay [6] was inactive.

On to `C[C@]12CCC(=O)C=C1CC[C@@H]1[C@@H]2[C@@H](O)C[C@@]2(C)[C@H]1CC[C@]2(O)C(=O)CO`, for which the Potency entry in [1], in [2], in assay [3] and in assay [5] was “inactive” in each case. The result in [4], in assay [7] and in assay [6] was inactive.

`CCn1cc(C(=O)O)c(=O)c2cc(F)c(N3CCNC(C)C3)c(F)c21` (stereo not given): the Potency in assay [1] was 56.2 µM (active); in the assay with Furin (Homo sapiens) it was 24.1 µM (active); in assay [2], 26.7 µM (active); in [3], 29.9 µM (active). Also, the Potency result in [8], in assay [10] and in assay [5] was “inactive” in each case. The molecule was called inactive in [9], in assay [7] and in assay [6].

Turning to `Clc1cccc(Cl)c1NC1=NCCN1`, the Potency result in assay [1], in [2], in assay [3] and in [5] was “inactive” throughout. Further, the result in assay [4], in [7] and in assay [6] was inactive.

`OC(CN1CCC(Cc2ccc(F)cc2)CC1)c1ccc(Cl)cc1` (stereo not given): the Potency result in assay [1], in assay [2] and in assay [3] was “inactive” in each case. For the same molecule, the call in assay [4], in assay [7] and in [6] was inactive.

On to `CC(C[N+](C)(C)C)OC(N)=O` (stereo not given), for which the Potency entry in assay [1], in assay [2], in assay [3] and in [5] was “inactive” each time. In addition, the call in assay [4], in assay [7] and in assay [6] was inactive.

Consider `CC(C)(C)NCC(O)c1ccc(O)c(CO)c1` (stereo not given), for which the Potency entry in assay [1], in assay [2], in assay [3] and in assay [5] was “inactive” each time. The result in [4], in assay [7] and in assay [6] was inactive.

`Cc1cccc(-c2[nH]c(C(C)(C)C)nc2-c2ccc3nccnc3c2)n1`: the Potency entry in assay [1], in assay [2], in assay [3] and in [5] was “inactive” each time. The molecule was called inactive in assay [4] and in assay [6].

Take `CCCCNc1cc(C(=O)O)cc(S(N)(=O)=O)c1Oc1ccccc1`: the results for the Potency (in assay [1]; with Furin (Homo sapiens); in assay [2]) were 50.1 µM (active), 27 µM (active) and 29.9 µM (active), respectively. Moreover, the Potency entry in assay [11], in assay [10] and in assay [5] was “inactive” throughout. Further, the molecule was called inactive in assay [9], in [7] and in assay [6].

For the molecule `O=c1[nH]cnc2[nH]ncc12`, the Potency entry in assay [1], in assay [2], in assay [3] and in assay [5] was “inactive” throughout. Moreover, the outcome in assay [4], in assay [7] and in assay [6] was inactive.

For `Cc1cnc(NC(=O)C2=C(O)c3ccccc3S(=O)(=O)N2C)s1`, the Potency result in [1], in assay [2] and in assay [3] was “inactive” throughout. Also, the molecule was called inactive in assay [4] and in assay [6].

Values taken from PubChem BioAssay (NCATS).
